Source: PubChem (National Center for Advancing Translational Sciences (NCATS))
Shiga inhibitor = blocks Shiga toxin action in Vero cells | Vero cells, Shiga toxin protein synthesis inhibition reporter | inhibition, % at 38.7 µM | 290,000 tested, 9.2% active; in the data active = inhibition mostly above about 28%, no sharp cut-off; inactive = mostly below about 43%; note: 0% is about no effect
Pf growth 96h = P. falciparum growth inhibition at 96 hour, primary screen for plastid delayed-death inhibitors; P. falciparum luciferase reporter growth, 96 h; Potency, µM (titrated, usually from 28.7 µM), inactives show at the top dose activity change, negative = inhibition, most hits filed as inhibitors; AID 504834; 320,000 tested, 6.9% active; note: potency is the fitted concentration of half-maximal effect; % is set by controls: 0 for no effect and ±100 for the full control effect
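Luminescence readout: decreased luciferase signal marks inhibited growth of reporter-expressing P. falciparum in infected red cells (2% hematocrit, 0.05% parasitemia final), exposed to compound two generations (96 h, 37 C, 5% CO2).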
Pf growth 48h = P. falciparum growth inhibition at 48 hours (one generation); Potency, µM (doses to about 28.7 µM), without a hit: at the top dose activity change, negative = inhibition, actives largely listed as inhibitors; 310,000 tested, 5.9% active; P. falciparum luciferase growth in erythrocytes, 48 h; note: potency is the fitted concentration of half-maximal effect; % is set by controls: 0 for no effect and ±100 for the full control effect
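Luciferase-expressing parasites in RBCs, 2% Hct / 0.1% parasitemia final; RPMI 1640 + 0.5% Albumax; 37 C, 5% CO2, one generation; luminescence read-out, lower signal = inhibition.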
Cycloheximide cs = counter-screen for Shiga toxin inhibitors: cycloheximide protein synthesis inhibition. cell reporter, cycloheximide protein synthesis inhibition counterscreen. 300,000 tested, 12% active. max response, %; in the data active = max response mostly above about 13%, no sharp cut-off; inactive = mostly below about 14%; note: read at 38.3 µM for the half of the compounds with a filed dose; 0% is about no effect
Numbers without * were called inactive; ? = inconclusive; / = not tested or not shown. This is a sample that favours compounds with a hit; in the whole collection about 21% have one here. Unless noted, calls come from the whole dose curve; as a rule, active = well fitted inhibition curve with a large enough effect; inconclusive = small, poorly fitted or top-dose-only effect, or another doubt; inactive = no such curve, though single readings can be large or run the other way.

SMILES	Shiga inhibitor	Pf growth 96h	Pf growth 48h	Cycloheximide cs
COc1cc(OC)cc(C(=O)NCc2ccc3[nH]c(C)cc3c2)c1	6	19µM*	9.3µM*	9
CC(C)c1cc(=O)n2c(nc3ccccc32)[nH]1	27	?	-12%	13*
CNc1ccccc1C(C)(C)c1cn(-c2ccc([N+](=O)[O-])cc2)nn1	-4	?	-18%	-7
O=C(COC(=O)CC1CCCCC1)Nc1c(Cl)cccc1Cl	/	-24%	1%	/
COc1ccc(C2c3ccc4ccccc4c3Oc3ncn(CCCO)c(=N)c32)cc1OC (stereo not given)	-15	1.9µM*	?	-1
CCCOc1ccc(C(=O)Nc2ccc(S(=O)(=O)NC3=NCCCCC3)cc2)cc1	/	10µM*	5.9µM*	/
Cc1cccc(OCC(=O)Nc2ccc(NC(=O)c3ccccc3)cc2)c1	-8	?	-2%	-1
COc1ccc(C(=O)CC(=O)C(=O)Nc2ccc(Cl)cc2)cc1	37	26%	/	14*
Cc1nnsc1C(=O)Nc1ccc(Cl)cc1	-1	21%	0%	-1
COc1ccc(OCC(=O)NNC(=O)c2ccc3c(=O)n4c(nc3c2)CCC4)cc1	-2	8%	-9%	-1
COc1cccc2cc(C(N)=O)/c(=N/NC(=O)COc3ccc(Cl)cc3)oc12	-4	4%	10%	-4
COc1ccc(/C=C\C(=O)NCc2ccc3[nH]c(C)cc3c2)cc1OC	-9	-28%	-2%	-2
COc1ccc(C(=O)CC(=O)C(=O)Nc2ccccc2Cl)cc1	-10	20%	?	-3
CCOc1ccc(C(C)=O)cc1CN1c2ccc(S(N)(=O)=O)cc2CC1C (stereo not given)	-10	-13%	3%	2
Cc1ccc(C)c(OCCC(=O)NCCc2ccc(S(N)(=O)=O)cc2)c1	-5	-7%	1%	-2
Cc1ccc(-c2nc(Nc3ccccc3)n[nH]2)cc1	83*	/	352%	43*
CCOC(=O)C1=C(COC(=O)Cc2c(F)cccc2Cl)NC(=O)NC1C (stereo not given)	/	-18%	-30%	/
CN1CCN(C(CNC(=O)Nc2ccc(Cl)cc2)c2ccc(F)cc2)CC1 (stereo not given)	8	?	?	15
NC(=S)N/N=C/c1ccc(C23CC4CC(CC(C4)C2)C3)cc1	79*	?	2.6µM*	22*
O=C(C1CC(c2ccccc2O)=NO1)N1CCC2(CC1)OCCO2 (stereo not given)	55	214%	/	25*
CCOC(=O)N1CCN(C(=O)CSc2nnc3[nH]c(=O)c(C)c(C)n23)CC1	/	?	9.3µM*	/
CCOc1ccc(N=CNc2ccc(OCC)cc2)cc1	20	?	-2%	1
CCOC(=O)c1ccc(S(=O)(=O)Nc2nc3cc(S(=O)(=O)NC4=NCCCCC4)ccc3s2)cc1	-5	13µM*	-1%	-2
Cc1cc(C)c2sc(N(CCCN(C)C)C(=O)c3ccc(S(=O)(=O)N(C)C4CCCCC4)cc3)nc2c1	/	?	10µM*	/
CSc1ccccc1NC(=O)C1CC(c2ccccc2O)=NO1 (stereo not given)	93*	/	-6%	41*
SMILES	Shiga inhibitor	Pf growth 96h	Pf growth 48h	Cycloheximide cs
COc1ccccc1-n1c(SCC(=O)Nc2ccccc2C)nc(O)cc1=O	14	-15%	2.6µM*	-5
CN(C)CCCn1cnc2c(c1=N)C(c1ccccc1)c1ccc3ccccc3c1O2 (stereo not given)	-15	2.1µM*	1.5µM*	-8
O=C1c2cc(O)cc(O)c2OC[C@@H]1c1ccc(O)c(O)c1	-7	/	/	-4
Cc1cc(C)nc(Nc2n[nH]c(-c3cccc4ccccc34)n2)n1	27	?	?	19*
O=c1cc(-c2ccccc2)[nH]c2nc3ccccc3n12	64*	?	?	40*
Cc1ccc(NC(=O)OC(C)CNC(=O)Oc2cccc(C)c2)cc1 (stereo not given)	74*	?	85%	38*
O=C(NCc1ccc(Cl)c(Cl)c1)c1ccc2c(c1)OCO2	-3	?	5%	-1
CC(=O)N/C(=C/c1ccc(OS(=O)(=O)c2ccc(C)cc2)cc1)C(=O)Nc1ccc(C(=O)O)cc1	24	18%	4%	0
COC(=O)c1ccc(CNC(=O)c2ccc3c(c2)OCCO3)cc1	63	20%	9%	19*
O=C(CC1S/C(=N/N=C/c2cccs2)NC1=O)Nc1ccc(Cl)cc1 (stereo not given)	-4	1.9µM*	-5%	1
Cc1ccc(NC(=O)CN(C)C(=O)COC(=O)c2nc3nccc(C)n3n2)cc1	/	-8%	-10%	/
CCc1c(C)nc(N)n2c(SCC(=O)Nc3ccccc3OC)nnc12	6	10µM*	-4%	6
CC(=O)c1ccc(N2CCN(C(=O)c3ccc(Cn4c(=S)[nH]c5ccc(N6CCOCC6)cc5c4=O)cc3)CC2)cc1	59*	68%	?	15
O=c1cc(CCl)[nH]c2nc3ccccc3n12	14	45%	-1%	-3
O=C(NC(=S)Nc1c(Cl)ccc2nsnc12)c1ccco1	-5	34%	-1%	-2
CC(=O)NC1C(=O)N(CCc2ccccc2)c2ccc(Br)cc21 (stereo not given)	-12	1.9µM*	/	-2
O=C(c1ccc2c(=O)n(Cc3ccccc3)c(=S)[nH]c2c1)N1CCOCC1	-8	?	3%	-7
Cc1cc(C)cc(NC(=O)CCNS(=O)(=O)c2cc(Br)cnc2N)c1	-7	?	3%	-3
CN(C)c1ccc(-c2nnn(CC(=O)N3c4ccccc4CCc4ccccc43)n2)cc1	-7	-25%	2.1µM*	12
COc1ccc(CNC(=O)COC(=O)c2ccc3c(c2)OCCO3)cc1	-9	6%	/	-1
COc1ccc2c(c1)CCC(C)N2C(=O)C(=O)c1c[nH]c2ccccc12 (stereo not given)	9	0%	0%	-1
CCSc1nnc(NC(=O)CCNS(=O)(=O)c2cc(Br)cnc2N)s1	-1	9.3µM*	?	-1
O=S(=O)(NC1=NCCCCC1)c1ccc2ccccc2c1	21	35%	29%	23*
Cc1ccc(-n2c(SCC(=O)Nc3ccc4c5c(cccc35)CC4)nc(O)cc2=O)cc1	-12	2.6µM*	2.9µM*	-3
O=C(Cn1nnc(-c2ccc(S(=O)(=O)N3CCCC3)cc2)n1)Nc1ccccc1-n1cccc1	-13	?	9.3µM*	-4
N#CC1(NC(=O)Cn2ncc(Cl)c(Cl)c2=O)CCCCC1	/	4%	3%	/
O=C(CCSCCc1ccccn1)Nc1ccc(Cc2ccncc2)cc1	-6	12µM*	?	0
CC12CCC(C(=O)NC(c3ccccc3)c3ccccc3)(OC1=O)C2(C)C (stereo not given)	-8	13µM*	/	-2
